± gives the standard deviation. Bounds are passed on as bounds.
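Further: 1 nM active piRISC with 0.1 nM target library at 33 °C single turnover.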

The test system of the test is MILI (PIWIL2) piRISC loaded with piRNA #1 (26 nt). Briefly: pre-steady-state target cleavage rate (min^-1); guide: piRNA #1 5'p-UGAGGUAGUAGGUUGUAUAGUAUCCA; MIWI and MILI are mouse PIWI proteins and EfPiwi is from a freshwater sponge; tags in brackets are library labels; higher = faster piRNA-guided slicing of the target. The following applies: auxiliary factor: 500 nM mouse GTSF1. The procedure, abridged:
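Reactions were run for 0–8 or 0–960 min at 33 °C in HEPES–potassium acetate buffer, combining 1 nM active affinity-purified piRISC with one synthetic guide, […] transcribed, DNA-blocked target RNA library and, in some cases, 500 nM GTSF1 partner protein. Sequencing of uncleaved targets followed, with normalisation to depth and to weakly complementary targets. Three trials were pooled, k3 was capped at 0.0001 min^-1, and the pre-steady-state cleavage rate was taken from a burst-and-steady-state fit.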
Turning to GGAGACCUUACUAAACAACCUACUUCCUCA, the “pre-steady-state target cleavage rate” value was found to be 0.0656 ± 0.014.

As to GGAGACCAUACUAUUCAACCUACUUCCUCA, the “pre-steady-state target cleavage rate” value is 0.1 ± 0.022. On to GGAGAGGAUACUAUAGAACCUACUACGUCA, for which the “pre-steady-state target cleavage rate” value is 0.0326 ± 0.0058.

Regarding GGAGACCUAUGAUUACAACCUACUAUCCUCA, the “pre-steady-state target cleavage rate” value came out at 0.00664 ± 0.0027. As for GGAGACCUAUCGUAUACAACCUACUACCUCA, the figure is 0.057 ± 0.011. Then GGAGAGGAUACUUUACAACCUACUACGUCA, with 0.0429 ± 0.0069; and GGAGACCUAUGUAUACAUCCUACUACCUCA, with 0.124 ± 0.012. As for GGAGACCUUACUAUAAAACCUACUACCUCA, the figure is 0.16 ± 0.019; as for GGAGACCUAUGUAUACUACCUACUUCCUCA, 0.0346 ± 0.0069. With GGAGACCUAUGUAUACAUCCUACUACCACA, the “pre-steady-state target cleavage rate” value was found to be 0.163 ± 0.017. As for “GGAGACGAUACUAUACAACCUACUACCUCC [g2:g24:cont:t1C]”, the figure is 0.182 ± 0.014; as for GGAGUGCAUACUAAACAACCUACUACCUCA, 0.147 ± 0.011; as for GGAGAGGAUUCUAUACAACCUACUACGUCA, 0.0519 ± 0.0081. As for GGAGACGUUACUAAACAACCUACUACCUCA, the figure is 0.153 ± 0.012; as for GGAGACCUAUGAUUACAUCCUACAACCUCA, 0.00871 ± 0.0027.

Consider GGAGUGGAUACUAUCAACCUACUACCUCA, for which the “pre-steady-state target cleavage rate” value amounted to 0.186 ± 0.0098. As for “GGAGACCUAUGAUAUGUUCCUACUACCUCG [g2:g12:cont:t1G]”, the figure is less than 0.0001; as for GGAGACCUAUGUAUUCAACCUACUAGCUCA, 0.0092 ± 0.0033; as for GGAGACGAUACUAUACAACCUUCUACCACA, 0.00864 ± 0.0028. Then GGAGACCUUACUAUACAACCUAUUACCUCA, with 0.226 ± 0.019. As for GGAGACCAUACUUUACAAGCUACUACCUCA, the figure is 0.199 ± 0.017. For GGAGACCUAUGAACUACAACCUACUACCUCA, the “pre-steady-state target cleavage rate” value is 0.00389 ± 0.0029. Take GGAGACCUAUGAUAUCAACGUACUAGCUCA: the “pre-steady-state target cleavage rate” value was less than 0.0001. As for GGAGACCUUACUAUACAACCUUCUUCCUCA, the “pre-steady-state target cleavage rate” value came to 0.00391 ± 0.0031. Regarding GGAGACCUUACUAUACAACGUACAACCUCA, the “pre-steady-state target cleavage rate” value worked out at 0.0226 ± 0.0031. GGAGAGGAUACUUUACUACCUACUACCUCA: the “pre-steady-state target cleavage rate” value turned out to be 0.161 ± 0.011.

Regarding GGAGACCUAUCUAAACAACCUACUACGUCA, the “pre-steady-state target cleavage rate” value turned out to be 0.0213 ± 0.0039.

In the case of GGAGACCUAUGAUUACAACAUACUACCUCA, the “pre-steady-state target cleavage rate” value is 0.00271 ± 0.0024.

For GGAGACCUAUGUAAACAACCUUCUACCUCA, the “pre-steady-state target cleavage rate” value was 0.00363 ± 0.0033. As for GGAGACCUAUGAUUACAUCCAACUACCUCA, the figure is 0.00328 ± 0.003. As for GGAGACCUAUGAAUACAACCUACUUACCUCA, the figure is 0.00968 ± 0.0023; as for GGAGACCUAUCUAACAACCUACUACCUCA, 0.0222 ± 0.0049. Then GGAGUGGAUUCAAUACAACCUACUACCUCA, with 0.142 ± 0.0076; and GGAGACCAUUCUAUACUACCUACUACCUCA, with 0.111 ± 0.013. For the sequence GGAGACCUAUGAUAUGAAACCUACUACCUCA, the “pre-steady-state target cleavage rate” value is 0.00314 ± 0.0026. As for GGAGAGGAUACUAAUGAACCUACUACCUCA, the figure is 0.0555 ± 0.0058; as for GGAGACCUAUCUUUACAACCUACUACGUCA, 0.0265 ± 0.0062.

With GGAGACCUAUGAUAAGCAACCUACUACCUCA, the “pre-steady-state target cleavage rate” value stood at 0.00516 ± 0.0031. Consider GGAGACGAUACUAGUACAACCUACUACCUCA, for which the “pre-steady-state target cleavage rate” value worked out at 0.153 ± 0.013. For the sequence GGAGACCUAUCUAUAGCAACCUACUACCUCA, the “pre-steady-state target cleavage rate” value came to 0.0831 ± 0.016.
